Of roughly 8,800 targets only a part is listed; those with a hit were picked by preference. About 0.5% of all pairs of compound and target were hits.
How the values were obtained:
Test in all cases: log2 fold change, soluble protein after heating vs DMSO (PISA); higher = thermal stabilisation; K562 lysate, 10 uM; active = over 0.2 and 3.5 SD of the protein, either way, in both replicates (recomputed)
[1] = compound: C1=CC=C(C=C1)[C@H](COC2=CC3=C(C=C2)NC(=O)N3)NC(=O)C4=CC=CN(C4=O)CC5=CC(=C(C=C5)F)F
Summary of the method: (§1)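 Values give the log-two fold change in thermal stability against solvent controls, from duplicates. Crude K562 extract at 1 mg/mL protein, made by dounce homogenisation in PBS pH 7.4 with 1 mM MgCl2, was treated with 10 μM compound for 30 min. After 3 min heating across 48°C-58°C, aliquots were pooled, adjusted to 0.5% NP-40 at 4°C and centrifuged at 21,000xg for 90 min. The supernatant was measured by TMTpro 16plex LC-MS/MS with channel sums equalised.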

[2] = compound: CC1=C(SC2=C1C(=N[C@H](C3=NN=C(N32)C)CC(=O)N)C4=CC=C(C=C4)Cl)C
Summary of the method: as §1

[3] = compound: CC1=C2C(=CC=C1)N=C(N(C2=O)C3=CC=CC=C3C)CN4C=NC5=C(N=CN=C54)N
Summary of the method: as §1

[4] = compound: Cc1sc2c(c1C)C(c1ccc(Cl)cc1)=N[C@@H](CC(=O)OC(C)(C)C)c1nnc(C)n1-2
Summary of the method: as §1

[5] = compound: c1ccc([C@@H]2C[C@H]2NC2CCNCC2)cc1
Summary of the method: as §1

Measured: log2 fold change

DHRS11 (UniProt Q6UWP2)
inactive: [1] -0.004 | [2] 0.012 | [3] 0.018 | [4] 0.013 | [5] 0.014

DCUN1D4 isoform 3 (UniProt Q92564)
inactive: [1] 0.084 | [2] 0.087 | [3] 0.055 | [4] -0.139 | [5] 0.055

COASY isoform 2 (UniProt Q13057)
inactive: [1] -0.049 | [2] -0.002 | [3] 0.03 | [4] 0.07 | [5] 0.01

CLASP1 (UniProt Q7Z460)
inactive: [1] -0.019 | [2] 0.011 | [3] 0.022 | [4] -0.026 | [5] -0.007

CHEK2 (UniProt O96017)
inactive: [1] -0.02 | [2] -0.041 | [3] -0.016 | [4] 0.006 | [5] 0.014

CLIC2 (UniProt O15247)
inactive: [1] -0.022 | [2] 0.033 | [3] 0 | [4] 0.017 | [5] 0.029

CKAP2 (UniProt Q8WWK9)
inactive: [1] 0.052 | [2] 0.066 | [3] 0.001 | [4] -0.003 | [5] -0.021

DNAH10 (UniProt Q8IVF4)
UniProt Q8IVF4, sequence (Q8IVF4 whole entry, looked up): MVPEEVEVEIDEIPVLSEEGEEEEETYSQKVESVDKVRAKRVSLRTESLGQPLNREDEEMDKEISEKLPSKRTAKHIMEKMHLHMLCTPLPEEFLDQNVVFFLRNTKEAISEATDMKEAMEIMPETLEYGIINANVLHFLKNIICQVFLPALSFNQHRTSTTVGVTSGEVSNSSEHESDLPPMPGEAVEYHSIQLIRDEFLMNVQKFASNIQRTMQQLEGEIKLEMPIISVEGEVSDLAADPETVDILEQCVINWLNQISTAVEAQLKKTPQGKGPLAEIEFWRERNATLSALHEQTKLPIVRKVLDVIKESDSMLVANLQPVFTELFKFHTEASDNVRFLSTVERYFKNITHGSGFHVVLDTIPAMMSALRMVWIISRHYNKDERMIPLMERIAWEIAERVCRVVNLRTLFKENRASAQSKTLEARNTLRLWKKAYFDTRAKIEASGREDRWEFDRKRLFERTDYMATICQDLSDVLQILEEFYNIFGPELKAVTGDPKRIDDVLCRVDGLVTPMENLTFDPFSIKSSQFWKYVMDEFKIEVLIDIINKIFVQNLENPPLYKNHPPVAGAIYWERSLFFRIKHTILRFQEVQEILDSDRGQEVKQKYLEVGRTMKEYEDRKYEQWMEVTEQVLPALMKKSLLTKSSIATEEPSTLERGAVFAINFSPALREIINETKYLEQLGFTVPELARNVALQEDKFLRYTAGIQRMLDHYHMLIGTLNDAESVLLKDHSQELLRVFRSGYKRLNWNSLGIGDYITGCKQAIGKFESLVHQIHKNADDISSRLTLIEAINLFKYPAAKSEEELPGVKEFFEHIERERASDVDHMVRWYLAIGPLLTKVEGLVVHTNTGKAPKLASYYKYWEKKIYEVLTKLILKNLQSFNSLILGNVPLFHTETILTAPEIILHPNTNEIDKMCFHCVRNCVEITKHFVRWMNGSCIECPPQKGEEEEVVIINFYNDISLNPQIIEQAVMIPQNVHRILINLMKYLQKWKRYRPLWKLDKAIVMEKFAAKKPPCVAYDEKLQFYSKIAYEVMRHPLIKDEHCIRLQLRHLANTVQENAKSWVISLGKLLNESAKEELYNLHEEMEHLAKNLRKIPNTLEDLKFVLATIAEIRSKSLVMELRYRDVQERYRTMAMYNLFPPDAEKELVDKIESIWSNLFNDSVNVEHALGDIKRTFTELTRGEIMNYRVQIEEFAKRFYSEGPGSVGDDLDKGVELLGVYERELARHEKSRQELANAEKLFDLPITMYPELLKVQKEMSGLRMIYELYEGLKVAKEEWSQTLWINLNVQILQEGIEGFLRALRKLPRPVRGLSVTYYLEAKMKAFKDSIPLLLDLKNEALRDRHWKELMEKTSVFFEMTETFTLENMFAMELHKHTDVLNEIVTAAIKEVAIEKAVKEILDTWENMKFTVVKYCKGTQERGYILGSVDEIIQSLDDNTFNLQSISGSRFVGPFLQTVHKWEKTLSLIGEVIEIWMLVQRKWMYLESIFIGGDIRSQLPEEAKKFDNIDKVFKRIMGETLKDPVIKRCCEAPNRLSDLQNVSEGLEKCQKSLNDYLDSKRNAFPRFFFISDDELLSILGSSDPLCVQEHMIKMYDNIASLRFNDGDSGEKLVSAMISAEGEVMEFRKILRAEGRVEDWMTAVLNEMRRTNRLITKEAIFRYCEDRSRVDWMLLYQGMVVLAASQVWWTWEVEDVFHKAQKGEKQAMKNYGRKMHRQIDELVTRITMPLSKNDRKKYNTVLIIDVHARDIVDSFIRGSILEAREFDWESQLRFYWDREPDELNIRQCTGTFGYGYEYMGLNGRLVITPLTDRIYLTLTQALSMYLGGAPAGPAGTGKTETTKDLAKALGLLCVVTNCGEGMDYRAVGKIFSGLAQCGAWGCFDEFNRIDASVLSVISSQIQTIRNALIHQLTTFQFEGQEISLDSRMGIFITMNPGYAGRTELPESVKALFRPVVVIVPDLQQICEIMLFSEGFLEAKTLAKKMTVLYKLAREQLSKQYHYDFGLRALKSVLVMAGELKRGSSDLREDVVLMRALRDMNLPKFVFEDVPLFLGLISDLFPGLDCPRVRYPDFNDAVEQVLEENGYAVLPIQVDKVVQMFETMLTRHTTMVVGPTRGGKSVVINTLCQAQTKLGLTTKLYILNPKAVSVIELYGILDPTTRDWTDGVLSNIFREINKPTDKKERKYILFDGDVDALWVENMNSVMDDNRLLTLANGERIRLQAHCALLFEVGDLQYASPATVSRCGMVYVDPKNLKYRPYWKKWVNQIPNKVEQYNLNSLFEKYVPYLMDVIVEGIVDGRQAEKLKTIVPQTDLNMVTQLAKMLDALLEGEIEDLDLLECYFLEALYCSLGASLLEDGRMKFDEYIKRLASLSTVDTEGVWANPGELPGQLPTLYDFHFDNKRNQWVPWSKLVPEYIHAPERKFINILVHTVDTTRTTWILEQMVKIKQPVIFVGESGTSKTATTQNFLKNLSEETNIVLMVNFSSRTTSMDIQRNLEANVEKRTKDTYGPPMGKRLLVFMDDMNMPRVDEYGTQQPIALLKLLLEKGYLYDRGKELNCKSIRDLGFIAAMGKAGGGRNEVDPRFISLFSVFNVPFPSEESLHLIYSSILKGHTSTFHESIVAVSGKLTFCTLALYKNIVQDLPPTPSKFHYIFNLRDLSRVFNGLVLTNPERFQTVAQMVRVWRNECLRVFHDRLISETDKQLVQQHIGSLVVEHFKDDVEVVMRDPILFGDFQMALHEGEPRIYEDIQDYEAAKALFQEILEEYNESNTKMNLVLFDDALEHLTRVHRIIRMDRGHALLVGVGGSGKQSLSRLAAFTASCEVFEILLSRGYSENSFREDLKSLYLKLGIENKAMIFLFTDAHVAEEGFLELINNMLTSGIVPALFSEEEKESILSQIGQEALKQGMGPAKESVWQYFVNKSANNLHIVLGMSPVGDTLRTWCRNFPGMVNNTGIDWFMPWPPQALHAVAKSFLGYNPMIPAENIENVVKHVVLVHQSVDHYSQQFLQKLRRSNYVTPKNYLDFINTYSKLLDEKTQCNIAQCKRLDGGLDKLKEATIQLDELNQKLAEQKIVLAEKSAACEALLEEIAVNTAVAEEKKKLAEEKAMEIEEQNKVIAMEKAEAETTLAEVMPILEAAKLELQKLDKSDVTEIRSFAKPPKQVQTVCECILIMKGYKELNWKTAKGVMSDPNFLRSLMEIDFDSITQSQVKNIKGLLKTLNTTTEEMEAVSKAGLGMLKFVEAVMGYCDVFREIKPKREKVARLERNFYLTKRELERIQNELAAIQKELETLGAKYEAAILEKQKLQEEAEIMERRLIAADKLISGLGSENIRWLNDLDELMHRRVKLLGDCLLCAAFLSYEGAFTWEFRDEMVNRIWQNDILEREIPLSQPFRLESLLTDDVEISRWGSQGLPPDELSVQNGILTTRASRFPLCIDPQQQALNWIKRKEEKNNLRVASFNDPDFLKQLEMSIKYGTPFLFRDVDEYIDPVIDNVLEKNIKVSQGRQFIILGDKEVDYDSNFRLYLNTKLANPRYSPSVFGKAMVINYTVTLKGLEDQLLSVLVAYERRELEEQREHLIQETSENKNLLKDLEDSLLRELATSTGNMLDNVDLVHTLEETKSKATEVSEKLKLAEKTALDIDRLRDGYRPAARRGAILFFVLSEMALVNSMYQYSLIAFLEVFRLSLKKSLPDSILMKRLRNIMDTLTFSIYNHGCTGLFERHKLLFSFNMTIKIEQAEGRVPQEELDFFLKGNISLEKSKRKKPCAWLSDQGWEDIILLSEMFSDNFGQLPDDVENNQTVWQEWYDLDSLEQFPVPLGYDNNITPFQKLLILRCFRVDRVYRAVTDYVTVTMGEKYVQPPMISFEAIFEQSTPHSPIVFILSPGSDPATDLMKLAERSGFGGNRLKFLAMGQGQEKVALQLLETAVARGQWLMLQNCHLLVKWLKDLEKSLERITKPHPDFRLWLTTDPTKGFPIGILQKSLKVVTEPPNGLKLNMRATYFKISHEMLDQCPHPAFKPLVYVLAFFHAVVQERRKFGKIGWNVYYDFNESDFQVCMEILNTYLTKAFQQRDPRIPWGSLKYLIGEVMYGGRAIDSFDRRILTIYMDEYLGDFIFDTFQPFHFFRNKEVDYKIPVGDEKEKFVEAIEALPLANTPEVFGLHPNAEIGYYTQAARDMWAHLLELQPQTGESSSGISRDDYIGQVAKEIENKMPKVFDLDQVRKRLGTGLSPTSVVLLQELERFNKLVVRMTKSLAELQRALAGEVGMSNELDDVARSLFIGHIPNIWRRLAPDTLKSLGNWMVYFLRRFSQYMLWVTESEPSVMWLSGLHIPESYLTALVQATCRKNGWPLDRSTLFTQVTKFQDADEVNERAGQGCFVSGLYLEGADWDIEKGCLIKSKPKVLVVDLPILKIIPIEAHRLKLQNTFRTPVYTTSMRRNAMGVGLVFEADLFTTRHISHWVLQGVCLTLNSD
inactive: [1] 0.069 | [2] 0.014 | [3] 0.095 | [4] -0.081 | [5] -0.274

CIP2A (UniProt Q8TCG1)
inactive: [1] -0.03 | [2] -0.002 | [3] -0.008 | [4] -0.021 | [5] 0.018

CLUH (UniProt O75153)
inactive: [1] 0.03 | [2] 0.008 | [3] 0.021 | [4] -0.02 | [5] -0.058

DPM1 (UniProt O60762)
inactive: [1] -0.01 | [2] 0.048 | [3] 0.022 | [4] 0.073 | [5] 0.093

CYCS (UniProt P99999)
inactive: [1] -0.013 | [2] 0.016 | [3] 0.002 | [4] 0.002 | [5] -0.01

COG6 (UniProt Q9Y2V7)
inactive: [1] -0.023 | [2] 0.011 | [3] 0.029 | [4] -0.032 | [5] 0.069

CNP (UniProt P09543)
inactive: [1] -0.022 | [2] 0.001 | [3] 0.036 | [4] 0.016 | [5] 0.021

DNAH5 (UniProt Q8TE73)
inactive: [1] -0.019 | [2] 0.018 | [3] 0.007 | [4] -0.087 | [5] -0.216

DDX54 isoform 2 (UniProt Q8TDD1)
inactive: [1] -0.131 | [2] 0.041 | [3] 0.09 | [4] 0.052 | [5] 0.008

DLD (UniProt P09622)
inactive: [1] 0.005 | [2] -0.017 | [3] 0.008 | [4] -0.022 | [5] -0.076

DHRS1 (UniProt Q96LJ7)
inactive: [1] 0.15 | [2] -0.103 | [3] -0.015 | [4] 0.029 | [5] -0.107

CIAO2A (UniProt Q9H5X1)
inactive: [1] -0.049 | [2] 0.062 | [3] 0.023 | [4] -0.032 | [5] 0.064

CORO7 isoform 3 (UniProt P57737)
inactive: [1] -0.003 | [2] -0.006 | [3] 0.033 | [4] 0.018 | [5] 0.036

CINP isoform 3 (UniProt Q9BW66)
inactive: [1] -0.016 | [2] -0.042 | [3] 0.039 | [4] -0.157 | [5] -0.145

DNAJC5 (UniProt Q9H3Z4)
inactive: [1] 0.032 | [2] -0.015 | [3] -0.034 | [4] 0.009 | [5] -0.308

CHML (UniProt P26374)
UniProt P26374, sequence (P26374 whole entry, looked up): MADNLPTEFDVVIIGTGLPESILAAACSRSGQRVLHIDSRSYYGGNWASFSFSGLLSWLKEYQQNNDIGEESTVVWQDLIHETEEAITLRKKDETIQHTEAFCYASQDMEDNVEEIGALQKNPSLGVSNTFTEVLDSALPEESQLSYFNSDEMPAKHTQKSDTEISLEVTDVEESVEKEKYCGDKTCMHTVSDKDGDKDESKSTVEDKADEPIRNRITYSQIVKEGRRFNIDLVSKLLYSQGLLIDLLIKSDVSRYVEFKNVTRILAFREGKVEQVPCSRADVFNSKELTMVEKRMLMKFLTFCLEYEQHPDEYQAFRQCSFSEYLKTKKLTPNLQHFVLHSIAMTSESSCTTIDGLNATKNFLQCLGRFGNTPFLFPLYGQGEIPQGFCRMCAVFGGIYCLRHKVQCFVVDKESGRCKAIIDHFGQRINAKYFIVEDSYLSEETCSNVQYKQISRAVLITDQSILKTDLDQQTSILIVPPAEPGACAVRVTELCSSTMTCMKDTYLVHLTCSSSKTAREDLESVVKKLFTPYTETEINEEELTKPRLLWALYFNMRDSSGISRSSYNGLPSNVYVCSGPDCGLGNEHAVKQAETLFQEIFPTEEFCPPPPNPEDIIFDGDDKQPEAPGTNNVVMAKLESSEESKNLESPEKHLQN
inactive: [1] 0.011 | [2] -0.027 | [3] 0.01 | [4] 0.016 | [5] -0.03

CNDP2 (UniProt Q96KP4)
inactive: [1] 0.017 | [2] 0.017 | [3] -0.022 | [4] -0.006 | [5] -0.145

COMT (UniProt P21964)
inactive: [1] -0.007 | [2] -0.01 | [3] -0.016 | [4] 0.062 | [5] 0.054

DOK1 (UniProt Q99704)
inactive: [1] 0.048 | [2] -0.024 | [3] -0.005 | [4] 0.064 | [5] -0.036

DES (UniProt P17661)
inactive: [1] 0 | [2] 0.05 | [3] 0.062 | [4] -0.219 | [5] -0.131

CSK (UniProt P41240)
inactive: [1] -0.039 | [2] -0.049 | [3] -0.019 | [4] -0.057 | [5] -0.037

CHUK (UniProt O15111)
inactive: [1] -0.02 | [2] 0.032 | [3] 0 | [4] -0.026 | [5] 0.015

DDB2 (UniProt Q92466)
inactive: [1] -0.025 | [2] -0.026 | [3] 0.034 | [4] -0.027 | [5] 0.006

DMAC2L (UniProt Q99766)
inactive: [1] -0.031 | [2] -0.048 | [3] 0.057 | [4] -0.005 | [5] -0.061

DNM2 (UniProt P50570)
inactive: [1] -0.01 | [2] 0.038 | [3] 0.035 | [4] 0.05 | [5] 0.057

CLUH, A0A494C0R8
inactive: [1] 0.014 | [2] 0.118 | [3] 0.133 | [4] -0.116 | [5] 0.132

DLGAP5 (UniProt Q15398)
inactive: [1] 0.029 | [2] -0.006 | [3] 0.009 | [4] -0.036 | [5] -0.015

CSNK2A2 (UniProt P19784)
inactive: [1] -0.02 | [2] -0.033 | [3] -0.213 | [4] 0.038 | [5] 0.015

DBF4 (UniProt Q9UBU7)
inactive: [1] 0.073 | [2] 0.002 | [3] 0.071 | [4] 0.113 | [5] 0.078

CSTB (UniProt P04080)
inactive: [1] -0.031 | [2] -0.018 | [3] -0.032 | [4] -0.071 | [5] -0.146

CLPTM1L (UniProt Q96KA5)
inactive: [1] -0.075 | [2] 0.039 | [3] 0.04 | [4] -0.02 | [5] 0.022

DDA1 (UniProt Q9BW61)
inactive: [1] 0.073 | [2] 0.024 | [3] -0.016 | [4] -0.003 | [5] 0.029

DICER1 (UniProt Q9UPY3)
inactive: [1] 0.028 | [2] 0.006 | [3] 0.045 | [4] 0.029 | [5] -0.038

CPT1A (UniProt P50416)
inactive: [1] 0.042 | [2] 0.03 | [3] -0.004 | [4] 0.07 | [5] 0.011

CNOT4 isoform 6 (UniProt O95628)
inactive: [1] -0.042 | [2] -0.02 | [3] -0.028 | [4] 0.051 | [5] -0.004

CUL1 (UniProt Q13616)
inactive: [1] 0.017 | [2] -0.027 | [3] -0.007 | [4] 0.016 | [5] -0.001

CSNK1A1 (UniProt P48729)
inactive: [1] -0.027 | [2] 0.007 | [3] -0.033 | [4] 0.025 | [5] -0.044

DNAAF5 (UniProt Q86Y56)
inactive: [1] -0.054 | [2] 0.038 | [3] -0.005 | [4] 0.016 | [5] 0.064

CSDE1 isoform 4 (UniProt O75534)
inactive: [1] -0.012 | [2] -0.009 | [3] -0.017 | [4] 0.046 | [5] 0.04

CLP1 (UniProt Q92989)
inactive: [1] -0.023 | [2] -0.002 | [3] -0.023 | [4] 0.026 | [5] -0.1
